Data as given in PubChem BioAssay AID1159580 (chemical genetic matrix, 2015).
Hit rate of the full screen: of about 5,500 compounds, about 2,000 (36%) were called active. Another 18% or so got no clear call; they are omitted. Cut-off read from the data, not from the text of the source: active = normalized growth mostly below about 0.91 (no sharp cut-off); inconclusive = no clear call, values can overlap the other calls; inactive = mostly above about 0.92. This is one part of the list.

Assay: chemical genetic growth profiling, strain panel (AID 1159580);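 note: tested at 20 µM; growth read once vehicle control cultures reached saturation at 30 °C; 1 = growth at the plate median or of vehicle wells; lower values mean less growth of the strain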
Settings: growth OD

Measured: normalized growth

COc1ccc(-c2cc(=O)c3c(OC(C)=O)cc(OC(C)=O)cc3o2)cc1
inactive: S. cerevisiae deletion strains, locus YJR066W, strain TOR1, active compounds read low 0.922 | S. cerevisiae deletion strains, locus YJR075W, strain HOC1, active compounds read low 0.946 | S. cerevisiae deletion strains, locus YKL009W, strain mrt4, active compounds read low 0.994 | S. cerevisiae deletion strains, locus YKL068W, active compounds read low 0.972 | S. cerevisiae deletion strains, locus YKL085W, strain MDH1 (second series), active compounds read low 0.968 | S. cerevisiae deletion strains, locus YKL085W, strain MDH1, active compounds read low 0.968 | S. cerevisiae deletion strains, locus YKL160W, strain elf1, active compounds read low 0.974 | S. cerevisiae deletion strains, locus YKL190W, strain CNB1, active compounds read low 0.967 | S. cerevisiae deletion strains, locus YKR001C, strain vps1, active compounds read low 0.941 | S. cerevisiae deletion strains, locus YKR026C, strain gcn3, active compounds read low 0.985 | S. cerevisiae deletion strains, locus YKR091W, strain srl3, active compounds read low 0.999 | S. cerevisiae deletion strains, locus YLL001W, strain dnm1, active compounds read low 0.937 | S. cerevisiae deletion strains, locus YLL026W, active compounds read low 0.985 | S. cerevisiae deletion strains, locus YLL041C, strain sdh2, active compounds read low 0.992 | S. cerevisiae deletion strains, locus YLR027C, strain aat2, active compounds read low 0.984 | S. cerevisiae deletion strains, locus YLR039C, strain RIC1, active compounds read low 0.824 | S. cerevisiae deletion strains, locus YLR058C, strain SHM2, active compounds read low 0.957 | S. cerevisiae deletion strains, locus YLR102C, strain apc9, active compounds read low 0.959 | S. cerevisiae deletion strains, locus YLR221C, strain rsa3, active compounds read low 0.973 | S. cerevisiae deletion strains, locus YLR258W, strain gsy2, active compounds read low 0.971 | S. cerevisiae deletion strains, locus YLR262C, strain YPT6 (second series), active compounds read low 0.914 | S. cerevisiae deletion strains, locus YLR262C, strain YPT6, active compounds read low 0.807 | S. cerevisiae deletion strains, locus YLR268W, strain sec22, active compounds read low 0.964 | S. cerevisiae deletion strains, locus YLR320W, strain mms22, active compounds read low 0.965 | S. cerevisiae deletion strains, locus YLR330W, strain CHS5, active compounds read low 0.929 | S. cerevisiae deletion strains, locus YLR342W, strain FKS1 (second series), active compounds read low 1.01 | S. cerevisiae deletion strains, locus YLR342W, strain FKS1, active compounds read low 1 | S. cerevisiae deletion strains, locus YLR357W, strain rsc2, active compounds read low 0.894 | S. cerevisiae deletion strains, locus YLR370C, strain arc18, active compounds read low 0.992 | S. cerevisiae deletion strains, locus YLR371W, strain rom2, active compounds read low 0.952 | S. cerevisiae deletion strains, locus YLR384C, strain iki3, active compounds read low 0.981 | S. cerevisiae deletion strains, locus YML016C, strain PPZ1, active compounds read low 0.924 | S. cerevisiae deletion strains, locus YML032C, strain rad52, active compounds read low 0.964 | S. cerevisiae deletion strains, locus YML120C, strain ndi1, active compounds read low 0.973 | S. cerevisiae deletion strains, locus YML124C, strain tub3, active compounds read low 0.958 | S. cerevisiae deletion strains, locus YMR058W, strain fet3, active compounds read low 0.983 | S. cerevisiae deletion strains, locus YMR078C, strain ctf18, active compounds read low 0.963 | S. cerevisiae deletion strains, locus YMR125W, strain sto1, active compounds read low 0.965 | S. cerevisiae deletion strains, locus YMR129W, active compounds read low 0.981 | S. cerevisiae deletion strains, locus YMR205C, strain PFK2, active compounds read low 0.976 | S. cerevisiae deletion strains, locus YMR223W, strain ubp8, active compounds read low 0.946 | S. cerevisiae deletion strains, locus YMR231W, strain pep5, active compounds read low 0.994 | S. cerevisiae deletion strains, locus YMR307W, strain GAS1, active compounds read low 0.913 | S. cerevisiae deletion strains, locus YNL067W, strain RPL9B, active compounds read low 0.945 | S. cerevisiae deletion strains, locus YNL183C, strain NPR1, active compounds read low 0.84 | S. cerevisiae deletion strains, locus YNL209W, strain ssb2, active compounds read low 0.996 | S. cerevisiae deletion strains, locus YNL233W, strain BNI4, active compounds read low 0.89 | S. cerevisiae deletion strains, locus YNL248C, strain rpa49, active compounds read low 0.955 | S. cerevisiae deletion strains, locus YNL250W, strain rad50, active compounds read low 0.958 | S. cerevisiae deletion strains, locus YNL271C, strain bni1, active compounds read low 0.986 | S. cerevisiae deletion strains, locus YNL298W, strain CLA4, active compounds read low 0.968 | S. cerevisiae deletion strains, locus YNL322C, strain KRE1 (second series), active compounds read low 0.952 | S. cerevisiae deletion strains, locus YNR049C, strain mso1, active compounds read low 0.992 | S. cerevisiae deletion strains, locus YNR052C, strain pop2, active compounds read low 0.949 | S. cerevisiae deletion strains, locus YOL006C, strain TOP1, active compounds read low 0.97 | S. cerevisiae deletion strains, locus YOL012C, strain htz1 0.936 | S. cerevisiae deletion strains, locus YOL147C, strain pex11, active compounds read low 0.945 | S. cerevisiae deletion strains, locus YOR001W, strain rrp6, active compounds read low 0.967 | S. cerevisiae deletion strains, locus YOR061W, strain CKA2, active compounds read low 1 | S. cerevisiae deletion strains, locus YOR069W, strain VPS5, active compounds read low 0.959 | S. cerevisiae deletion strains, locus YOR070C, strain gyp1, active compounds read low 0.999 | S. cerevisiae deletion strains, locus YOR080W, strain dia2, active compounds read low 0.989 | S. cerevisiae deletion strains, locus YOR083W, strain WHI5, active compounds read low 0.984 | S. cerevisiae deletion strains, locus YOR106W, strain vam3, active compounds read low 0.988 | S. cerevisiae deletion strains, locus YOR136W, strain idh2, active compounds read low 0.978 | S. cerevisiae deletion strains, locus YOR144C, strain elg1, active compounds read low 0.961 | S. cerevisiae deletion strains, locus YOR184W, strain ser1, active compounds read low 0.982 | S. cerevisiae deletion strains, locus YOR231W, strain MKK1, active compounds read low 0.876 | S. cerevisiae deletion strains, locus YOR265W, strain rbl2, active compounds read low 0.99 | S. cerevisiae deletion strains, locus YOR270C, strain vph1, active compounds read low 0.889 | S. cerevisiae deletion strains, locus YOR290C, strain snf2, active compounds read low 0.949 | S. cerevisiae deletion strains, locus YOR316C, strain cot1, active compounds read low 0.942 | S. cerevisiae deletion strains, locus YPL051W, strain arl3, active compounds read low 0.954 | S. cerevisiae deletion strains, locus YPL055C, strain LGE1, active compounds read low 0.906 | S. cerevisiae deletion strains, locus YPL078C, strain atp4, active compounds read low 0.967 | S. cerevisiae deletion strains, locus YPL106C, strain sse1, active compounds read low 0.922 | S. cerevisiae deletion strains, locus YPL240C, strain hsp82, active compounds read low 0.987 | S. cerevisiae deletion strains, locus YPL241C, strain CIN2, active compounds read low 0.973 | S. cerevisiae deletion strains, locus YPR119W, strain clb2, active compounds read low 0.958 | S. cerevisiae deletion strains, locus YPR141C, strain kar3, active compounds read low 0.953 | S. cerevisiae deletion strains, locus YPR163C, strain tif3, active compounds read low 0.981 | S. cerevisiae deletion strains, locus YPR167C, strain met16, active compounds read low 0.946 | S. cerevisiae deletion strains, strain wtn01, active compounds read low 0.987 | S. cerevisiae strains, strain wild type, active compounds read low 0.971
active: S. cerevisiae deletion strains, locus YLR113W, strain HOG1, active compounds read low 0.805 | S. cerevisiae deletion strains, locus YLR418C, strain cdc73, active compounds read low 0.685 | S. cerevisiae deletion strains, locus YNL071W, strain lat1, active compounds read low 0.893 | S. cerevisiae deletion strains, locus YNL307C, strain MCK1, active compounds read low 0.878 | S. cerevisiae deletion strains, locus YPL256C, strain CLN2, active compounds read low 0.756
